Several values for one entry are separate records, joined by “and”; a condition that tells them apart may be missing. Equal values may be shown once. Inconclusive results are not listed. Activity calls are given as the source filed them. Rule as the data show it, unless noted: active = inhibition above about 80%; inactive = the rest.
What was measured:
[1] = growth inhibition of DIPG glioma cells, dose response, cell-based, SU-DIPG-XIII, MIPE5.0, CellTiter-Glo, qHTS (AID 1347064; cut-off not given, nearly all actives have AC50 up to about 23 µM;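 as to AC50: cells exposed to compound for 48 hours before the viability read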); conditions: SU-DIPG-XIII viability, CellTiter-Glo ATP luminescence
[2] = modifiers of HSF1 nuclear foci, imaging, Selleck Cancer Library (AID 1347162; in the data active = plate-normalised HSF1 focus index below about 0.46); conditions: human cells, at 10 µM; SSMD: measured here: HSF1 foci SSMD mean; cell count: measured here: cell number; plate-normalised HSF1 focus index: stronger effect = lower value
[3] = viability loss in pontine glioma line – cell-based, SU-DIPG-XXV, MIPE5.0, CellTiter-Glo, qHTS, dose response (AID 1347065; cut-off not given, nearly all actives have AC50 up to about 26 µM;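 also: cells exposed to compound for 48 hours before ATP readout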); conditions: CellTiter-Glo ATP luminescence
[4] = LFS_MB_1R medulloblastoma cell growth inhibition, synergistic combos for chromothripsis tumors, cisplatin or BGB combos (AID 1671452); conditions: LFS_MB_1R medulloblastoma cells, stronger effect = higher value;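 also: cells exposed for 96 hours before readout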
[5] = CRL2098 osteosarcoma cell growth inhibition, synergistic combos for chromothripsis tumors, BGB or cisplatin IC20 combos (AID 1671454); conditions: CRL2098 osteosarcoma cells, drug combinations, stronger effect = higher value;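 also: cells exposed for 96 h before readout; 0% = vehicle DMSO and 100% = killing by high DMSO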
[6] = HD-MB03 medulloblastoma cell growth inhibition, synergistic combos for chromothripsis tumors, BGB or cisplatin IC20 combos (AID 1671455; in the data active = inhibition above about 83%;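 also: 0% = vehicle DMSO and 100% = high DMSO as cytotoxic control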); conditions: HD-MB03 medulloblastoma cells, stronger effect = higher value
[7] = UWB1.289 ovarian carcinoma cell growth inhibition, synergistic combos for chromothripsis tumors, BGB or cisplatin combos (AID 1671456); conditions: UWB1.289 ovarian carcinoma cells, stronger effect = higher value;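 also: cells exposed to compound for four days; 0% = vehicle DMSO and 100% = killing by high DMSO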
[8] = LFS_MB_2R medulloblastoma cell growth inhibition, synergistic combos for chromothripsis tumors, cisplatin combos (AID 1671457); conditions: LFS_MB_2R medulloblastoma cells, stronger effect = higher value;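 also: cells exposed to compound for four days before readout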
[9] = UWB1.289_BRCA1 ovarian cancer growth, cell-based, BGB or cisplatin combinations (AID 1671459); conditions: UWB1.289 BRCA1 ovarian carcinoma, drug combinations, stronger effect = higher value
[10] = human astrocyte viability loss, single and combined drugs, cytotoxicity control for chromothriptic childhood tumor combination screen, cell-based, BGB or cisplatin IC20 combos (AID 1671460); conditions: Human astrocytes, drug combinations, stronger effect = higher value;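 also: cells exposed to compounds for 96 hours before viability readout; 0% = vehicle and 100% = killing control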
[11] = tested on: Neuropilin-2 / VEGF-C interaction (human); experiment: inhibitors of NRP2–VEGF-C binding, biochemical, microplate binding format, z-score (AID 743281; call rule not given here); conditions: microplate NRP2/VEGF-C binding assay; stronger effect = lower value
[12] = liver-stage malaria parasite growth inhibition, primary screen, cell-based, HepG2, luciferase luminescence, HepG2 viability (AID 624349; in the data active = parasite load remaining mostly below about 12%, no sharp cut-off; inactive = mostly above about 10%;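 also: 100% = mean of DMSO negative control wells on the same plate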); conditions: P. berghei liver stage in HepG2, luciferase luminescence, concentration not given here; parasite load remaining: stronger effect = lower value; viability: measured here: HepG2 viability without parasites
[13] = inhibitors of Cryptococcus chitosan production, flow cytometry, Cibacron Brilliant Red staining (AID 1347148; call rule not given here;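 also: compound exposure lasted three days at 37 degrees C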); conditions: Cryptococcus neoformans chitosan, stronger effect = lower value; at 99.1 µM unless noted
[14] = protection against mutant huntingtin cytotoxicity, PC12 cells, LDH release (AID 1610); conditions: PC12 mutant huntingtin toxicity, final LDH at 4 uM, stronger effect = lower value
[15] = measured here: combination with BGB IC40, at 0.05 µM
[16] = measured here: combination with cisplatin, at 0.5 µM
[17] = measured here: combination with cisplatin, at 5 µM
[18] = measured here: combination with BGB at IC20, at 0.5 µM
[19] = measured here: combination with cisplatin at IC20, at 0.5 µM
[20] = measured here: combo with BGB at IC20, at 0.5 µM
[21] = measured here: combo with cisplatin at IC20, at 0.5 µM
[22] = measured here: inhibition with BGB combination, at 0.05 µM
[23] = measured here: inhibition with cisplatin combination, at 0.05 µM
[24] = BGB combination, concentration series, at 5 µM
[25] = cisplatin combination, concentration series, at 5 µM
[26] = measured here: combo with BGB IC20, at 0.5 µM
[27] = measured here: combo with cisplatin IC20, at 0.5 µM

Compound: Cc1ccc(-c2cc(C(F)(F)F)nn2-c2ccc(S(N)(=O)=O)cc2)cc1
- AC50 [1]: 18.6 µM (active)
- SSMD [2]: -12.9
- cell count [2]: 5490
- plate-normalised HSF1 focus index [2]: 0.546 (inactive)

Compound: Cn1cnc([N+](=O)[O-])c1Sc1ncnc2nc[nH]c12
- AC50 [3]: 6.61 µM (active)
- inhibition ([4]; at 0.5 µM): -1.99% (inactive) and -33.4% (inactive)
- inhibition [4, 15]: -14.2% and -22.8%
- inhibition [4, 16]: -2.77% and -51.2%
- inhibition [4, 17]: 10.1% and -28.7%
- inhibition ([5]; at 0.5 µM): -39.2% (inactive) and -50.5% (inactive)
- inhibition [5, 18]: -37.7% and -16.5%
- inhibition [5, 19]: -43.1% and -68.9%
- inhibition ([6]; at 0.5 µM): -1.96% (inactive) and 2.76% (inactive)
- inhibition [6, 20]: -3.82% and 4.08%
- inhibition [6, 21]: -5.61% and 15.3%
- inhibition ([7]; at 0.5 µM): 39.3% (inactive) and 42.9% (inactive)
- inhibition [7, 22]: -15.3% and -18.7%
- inhibition [7, 23]: -7.01% and -1.15%
- inhibition ([8]; at 0.5 µM): -16.6% (inactive) and -22.7% (inactive)
- inhibition [8, 16]: -17.1% and -11.6%
- inhibition [8, 17]: -20.9% and -25.4%
- inhibition [9, 24]: 90.9% and 88.9%
- inhibition ([9]; at 0.5 µM): 37.4% (inactive) and 50.2% (inactive)
- inhibition [9, 25]: 96.5% and 101%
- inhibition ([10]; at 0.5 µM): -1.25% (inactive) and 13.6% (inactive)
- inhibition [10, 26]: 5.14% and 24.1%
- inhibition [10, 27]: -7.22% and 6.12%

Compound: CN[C@H]1CC[C@@H](c2ccc(Cl)c(Cl)c2)c2ccccc21
- z-score [11]: -0.0357 (inactive)
- AC50 [1]: 26.3 µM (active)

Compound: O=c1[nH]cc(F)c(=O)[nH]1
- outcome [1]: inactive
- outcome [3]: inactive
- SSMD [2]: 2.14
- cell count [2]: 7020
- plate-normalised HSF1 focus index [2]: 1.12 (inactive)
- inhibition ([4]; at 0.5 µM): -23.7% (inactive)
- inhibition [4, 15]: -2.27%
- inhibition [4, 16]: 11.9%
- inhibition [4, 17]: -15.5%
- inhibition ([5]; at 0.5 µM): -19.9% (inactive)
- inhibition [5, 18]: -48.5%
- inhibition [5, 19]: 13.5%
- inhibition ([6]; at 0.5 µM): -10.4% (inactive)
- inhibition [6, 20]: -12.3%
- inhibition [6, 21]: -6.42%
- inhibition ([7]; at 0.5 µM): 0.81% (inactive)
- inhibition [7, 22]: -23.6%
- inhibition [7, 23]: -10.5%
- inhibition ([8]; at 0.5 µM): -13.7% (inactive)
- inhibition [8, 16]: -7.48%
- inhibition [8, 17]: -1.94%
- inhibition [9, 24]: 2.42%
- inhibition ([9]; at 0.5 µM): -7.71% (inactive)
- inhibition [9, 25]: 17%
- inhibition ([10]; at 0.5 µM): -3.88% (inactive)
- inhibition [10, 26]: 2.98%
- inhibition [10, 27]: -4.03%

Compound: N[C@@H](C(=O)N[C@@H]1C(=O)N2C(C(=O)O)=C(Cl)CS[C@H]12)c1ccccc1
- z-score [11]: -0.232 (inactive)

Compound: CCCCCCNC(=O)n1cc(F)c(=O)[nH]c1=O
- parasite load remaining [12]: 405% (inactive) and 109% (inactive)
- viability [12]: 90% and 80.4%
- z-score [11]: 0.686 (inactive)
- inhibition ([4]; at 0.5 µM): -10.6% (inactive) and -21.3% (inactive)
- inhibition [4, 15]: -28.1% and 5.33%
- inhibition [4, 16]: -15.3% and -53.6%
- inhibition [4, 17]: -40% and -9.49%
- inhibition ([5]; at 0.5 µM): -23.4% (inactive) and -30.5% (inactive)
- inhibition [5, 18]: -16.8% and -6.28%
- inhibition [5, 19]: -120% and -21%
- inhibition ([6]; at 0.5 µM): -1.02% (inactive) and -7.18% (inactive)
- inhibition [6, 20]: -21.9% and -3.96%
- inhibition [6, 21]: 21% and -14.9%
- inhibition ([7]; at 0.5 µM): 5.77% (inactive) and 18.7% (inactive)
- inhibition [7, 22]: -24.4% and -30.3%
- inhibition [7, 23]: -28.4% and -20.9%
- inhibition ([8]; at 0.5 µM): -18.7% (inactive) and -16.7% (inactive)
- inhibition [8, 16]: -15.8% and -16.6%
- inhibition [8, 17]: -25.7% and -25.2%
- inhibition [9, 24]: 34.1% and 35.2%
- inhibition ([9]; at 0.5 µM): 11% (inactive) and 22.4% (inactive)
- inhibition [9, 25]: 14.4% and 26.3%
- inhibition ([10]; at 0.5 µM): 7.08% (inactive) and 16.2% (inactive)
- inhibition [10, 26]: -8.62% and 3.35%
- inhibition [10, 27]: 18.1% and 20.7%

Compound: CN(CCOc1ccc(CC2SC(=O)NC2=O)cc1)c1ccccn1 (centres undefined)
- viability [12]: 80.3% and 91.8% and 74.9%
- z-score [11]: 0.0365 (inactive) and -0.614 (inactive)
- outcome [3]: inactive
- SSMD [2]: 2.43
- cell count [2]: 7680
- plate-normalised HSF1 focus index [2]: 1.15 (inactive)

Compound: CN1CCCC(n2nc(Cc3ccc(Cl)cc3)c3ccccc3c2=O)CC1 (centres undefined)
- parasite load remaining [12]: 30% (inactive) and 46.4% (inactive) and 19.4% (inactive)
- viability [12]: 75.4% and 180% and 64.4%
- z-score [11]: 0.519 (inactive)

Compound: O=S(=O)(O)CCS
- parasite load remaining [12]: 51.7% (inactive) and 115% (inactive) and 24.6% (inactive)
- viability [12]: 104% and 70.5% and 96.3%
- outcome [1]: inactive
- outcome [3]: inactive

Compound: CCCNCC(O)COc1ccccc1C(=O)CCc1ccccc1 (centres undefined)
- outcome [1]: inactive

Compound: NS(=O)(=O)c1cc2c(cc1Cl)NC=NS2(=O)=O
- outcome [1]: inactive
- outcome [3]: inactive

Compound: O=C(CCCN1CC=C(n2c(=O)[nH]c3ccccc32)CC1)c1ccc(F)cc1
- z-score [11]: 0.0538 (inactive)

Compound: CCCCC1=NC2(CCCC2)C(=O)N1Cc1ccc(-c2ccccc2-c2nn[nH]n2)cc1
- parasite load remaining [12]: 50.9% (inactive) and 54.9% (inactive) and 98.2% (inactive)
- viability [12]: 86.5% and 93.9% and 73.1%
- z-score [11]: 0.146 (inactive)

Compound: CC(=O)CCCCn1c(=O)c2c(ncn2C)n(C)c1=O
- z-score [11]: -0.728 (inactive)

Compound: CC(N=C(NC#N)Nc1ccncc1)C(C)(C)C (centres undefined)
- z-score [11]: -0.52 (inactive)
- fold fluorescence [13]: 3.41 [at 203.8 µM] (inactive)

Compound: CN(C)CCOC(C)(c1ccccc1)c1ccccn1 (centres undefined)
- z-score [11]: -0.0183 (inactive)

Compound: Cc1ccc(S(=O)(=O)NC(=O)NN2CCCCCC2)cc1
- fold fluorescence [13]: 4.87 [at 160.6 µM] (inactive)

Compound: CN(C)CCC[C@@]1(c2ccc(F)cc2)OCc2cc(C#N)ccc21
- parasite load remaining [12]: 78.9% (inactive) and 44.8% (inactive)
- viability [12]: 63.5% and 102%
- z-score [11]: 0.314 (inactive)

Compound: OCCN1CCN(CCCN2c3ccccc3Sc3ccc(Cl)cc32)CC1
- normalised LDH release [14]: 0.608

Compound: CCN(CC)CCNC(=O)c1ccc(N)cc1
- fold fluorescence [13]: 4.18 [at 212.5 µM] (inactive)

Compound: CN(C)C(=O)Oc1ccc[n+](C)c1
- parasite load remaining [12]: 46.4% (inactive) and 38.1% (inactive) and 33.2% (inactive)
- viability [12]: 90.6% and 93.2% and 82.1%

Reference: PubChem BioAssay
